# Source: PubChem
# HSP90 refold inh: inhibitors of HSP90 luciferase refolding in rabbit reticulocyte lysate | luciferase refolding luminescence, 3 h | actives 0.91% (n = 290,000) | inhibition, % at 5.6 µM;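 active means inhibition above the screen-wide mean plus 3 SD, computed separately per campaign, cut at about 16% in these data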;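 further: inhibitors lower the luminescence because luciferase stays unfolded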
# AHR act: activates the human aryl hydrocarbon receptor | P35869 | AHR-responsive luciferase reporter cells, luminescence | activation, % at 5 µM | actives 2.5% (n = 320,000); in the data active means activation above about 47%
# HSF1 inhib: HSF1 inhibition. NIH3T3-HGL HSE-luciferase, MG132-induced, luminescence 8 h; active compounds read low. activity change, negative = inhibition, % at 7.5 µM (by protocol). actives 0.77% (n = 300,000);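 active means more than half of replicate wells show activity change below -50%, luminescence cut by over half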;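 further: luciferase reports HSF-1 transcriptional activity via heat shock element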
# FXN GAA850 act: activators of GAA850 frataxin (FXN) promoter; actives 0.56% (n = 360,000); AID 540364; activation, % at 6 µM; HEK293 lucGAA850 FXN promoter luciferase reporter, 24 h; percent of 10 µM SAHA response;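 active means activation above the average of all compounds screened plus 3 SD, cutoff fixed separately per campaign, cut at about 7.5% in these data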
# HSF1 activator: increases HSF-1 driven luciferase reporter signal | NIH3T3-HGL HSF-1 luciferase reporter, MG132, 8 h; 100% = twice DMSO control signal | activation, % at 9 µM | actives 1.7% (n = 300,000) | AID 504408;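 active means mean replicate activation of at least 50% with a set share of replicates each reaching 50%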
# NR0B1 inh: inhibits human nuclear receptor DAX1; inhibition, % at 6.75 µM; P51843; actives 0.99% (n = 340,000); HEK293 Gal4-DAX1 luciferase reporter, luminescence;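 active means inhibition above the mean over all tested compounds plus 3 SD, cut at about 4.2% in these data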;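 further: inhibition shows as a rise in luminescence from relieved DAX1 repression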
# Target sequence (P51843 207-470 limits assumed): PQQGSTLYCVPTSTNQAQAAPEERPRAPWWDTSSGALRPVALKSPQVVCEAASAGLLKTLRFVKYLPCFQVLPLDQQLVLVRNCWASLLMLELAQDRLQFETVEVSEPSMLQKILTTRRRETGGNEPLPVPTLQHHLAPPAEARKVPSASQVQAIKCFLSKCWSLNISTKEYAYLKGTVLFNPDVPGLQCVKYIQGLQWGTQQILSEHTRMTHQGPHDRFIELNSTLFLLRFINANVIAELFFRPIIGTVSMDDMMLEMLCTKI
# A number is an active result; n = inactive; x = not tested or not shown. Most compounds without a hit are left out; they make up all but 5.9% or so of the library.
SMILES,HSP90 refold inh,AHR act,HSF1 inhib,FXN GAA850 act,HSF1 activator,NR0B1 inh
O=C(O)c1cc(-c2ccc(/C=N/NC(=S)Nc3ccccc3)o2)ccc1Cl,n,n,n,n,n,x
C=CCCC(=O)NC1CCCc2c1cnn2-c1ccccc1F (stereo unspecified),n,n,n,n,n,n
COc1ccc(C2=NN(C(=O)c3ccccc3)C(c3ccc(OC)c(OC)c3)C2)c(OC(C)=O)c1 (stereo unspecified),n,n,n,n,n,n
O=C1CCc2cccc(O)c2N1,x,x,x,n,x,4.9
Cc1cc(C(=O)Nc2ccc(Cl)cc2)c(C)n1Cc1cccs1,16,n,n,n,n,n
C[C@@]12CCC3[C@@](CCC4[C@@]3(C)CCC[C@@]4(C)C(=O)Nc3ccc(Cl)cc3)(CC1=O)C2 (stereo partly specified),x,n,x,n,x,n
O=[N+]([O-])c1cc([N+](=O)[O-])c2cc3ccccc3nc2c1,n,n,n,n,139,n
O=[N+]([O-])c1ccc(CSc2nc3ccccc3o2)cc1,n,n,n,n,116.9,n
CC1(C)CC2CC(C)(CN2C(=O)CCCN2C(=O)c3ccccc3C2=O)C1 (stereo unspecified),n,n,-56.6,n,n,n
Cn1c2ccccc2c(=O)c2ccc(C#Cc3ccccn3)cc21,n,n,n,x,n,x
COc1ccc(C(=O)N/N=C/c2ccccn2)cc1,x,x,x,n,x,n
COc1ccccc1NC(=O)CCc1nc(-c2ccccc2F)no1,n,n,n,n,n,n
Cc1cccc(C)c1Nc1nnc(SCC(=O)NCc2cccs2)s1,n,n,n,n,n,n
Cc1nc2ccccc2c(=O)n1NC(=O)c1ccc(Cl)cc1,n,n,n,n,n,n
CCn1c(COc2cccc3cccnc23)nnc1SCC(=O)O,n,n,n,n,n,5.4
C=CCNc1nc(-c2sc(NC(=O)CC)nc2C)cs1,n,69.6,n,n,n,n
CC(=O)Nc1ccc(NC(=O)CC(C)n2ccnc2)cc1 (stereo unspecified),n,n,n,n,n,n
Cc1ccc(O)c(N=NC2=C(O)CC(C)(C)CC2=O)c1,n,n,n,n,n,n
CCc1ccccc1NC(=O)COc1cccc2ccc(C)nc12,n,n,-77,n,n,n
Cc1ccc(NC(=O)c2ccc(NCCc3ccccc3)c([N+](=O)[O-])c2)cc1F,n,n,n,n,n,n
CC(=O)Nc1sc(C)c(C)c1C(=O)OCCOc1ccccc1,n,n,n,n,62,n
O=C(CSc1nnc(-c2ccncc2)n1Cc1ccco1)N1c2ccccc2Sc2ccc(Cl)cc21,n,n,n,n,70,n
COC(=O)CCc1nc2ccccc2[nH]c1=O,n,n,n,n,n,n
O=C(/C(=N/N=C/c1ccc(O)c(O)c1)c1ccccc1)c1ccccc1,n,n,n,n,90,n
COc1ccccc1CN1C(=O)CCC1(C)C(=O)NCc1cccnc1 (stereo unspecified),n,n,n,n,n,n
SMILES,HSP90 refold inh,AHR act,HSF1 inhib,FXN GAA850 act,HSF1 activator,NR0B1 inh
CC(NC(=O)C1CCN(S(=O)(=O)c2ccc3nc4c(c(C(=O)O)c3c2)CCCC4)CC1)c1ccccc1 (stereo unspecified),n,n,n,n,n,n
Cc1c(O)ccc(/C(Cc2ccc3ccccc3n2)=N\O)c1O,n,n,n,n,69.6,n
Cc1ccc2nc(-c3ccc(NS(=O)(=O)c4c(C)n(C)c(=O)n(C)c4=O)cc3)sc2c1,n,n,n,n,n,6.3
Cc1nnc2sc(COc3ccccc3)nn2c1=O,n,n,n,n,n,n
CCCC(=O)N1CCC1(C)C(=O)Nc1scc(C)c1C#N (stereo unspecified),x,x,x,n,x,x
CN(C)c1cccc2c1c(NC(=O)c1ccc(F)cc1)nn2C,n,n,n,n,n,n
O=c1ccc2ccc(Oc3ccc([N+](=O)[O-])cc3[N+](=O)[O-])cc2o1,n,n,n,x,68,x
O=C(Nc1cccc(-c2cn3c(n2)SCC3)c1)c1ccc2c(c1)OCO2,n,50,n,n,n,n
O=C(Nc1ccccc1C(=O)O)c1ccc(NC(=O)C2CCCO2)cc1 (stereo unspecified),n,n,n,n,n,n
Cc1cc2ncc(-c3ccc(Cl)cc3)cn2n1,n,n,n,n,n,n
Cc1ccc(C2=NN(C(=O)c3cccs3)C(c3ccccc3O)C2)cc1 (stereo unspecified),n,n,n,n,80.3,n
Clc1ccc(SCc2csc(N3CCOCC3)n2)cc1,n,n,n,n,72,n
CNCCNC[C@H](Cc1cccc2ccccc12)NCCc1ccccc1,x,n,x,n,x,n
